Measurements reported in PubChem BioAssay (NCATS).
Inconclusive results are not listed. Active and inactive are the calls of the source. Calls follow the shape of the dose curve; as a rule, active = well fitted curve in the direction sought with a large enough effect; inconclusive = small, poorly fitted or top-dose-only effect, or another doubt; inactive = no such curve, though single readings can be large; an effect the other way counts as inactive or inconclusive.

Experiments:
[1] = qHTS of pediatric cancer cell lines to identify multiple opportunities for drug repurposing: Primary screen for NB1643 cells (AID 1347099); also: nearly all actives have a fitted effect of over 50% in size
In short: (§1)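 Viability was measured as metabolically active cells after 48 hours of treatment, read by CellTiter-Glo luminescence. Compounds were tested at multiple final concentrations, giving concentration-response curves.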

[2] = qHTS of pediatric cancer cell lines to identify multiple opportunities for drug repurposing: Primary screen for LAN-5 cells (AID 1347100)
In short: (§2)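 Viability after 48 h compound treatment at 37C, 500-1,000 cells/well, read as ATP luminescence with CellTiter-Glo. Primary screens used 11-point (MIPE, 0.78 nM-46 µM) or 8-point (NPC, 0.59 nM-46 µM) final concentrations; follow-up screens used 11-point dilutions.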

[3] = qHTS of pediatric cancer cell lines to identify multiple opportunities for drug repurposing: Primary screen for BT-12 cells (AID 1347101); also: nearly all actives have a fitted effect of over 25% in size
In short: (§3)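 Cells (500-1,000/well) rested 5 h, then received compounds for 48 h; metabolically active cells were measured by CellTiter-Glo luminescence. Final concentrations spanned up to 46 µM (MIPE, 11-point) or 0.59 nM-46 µM (NPC, 8-point) in primary screens, 11-point in follow-ups.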

[4] = qHTS of pediatric cancer cell lines to identify multiple opportunities for drug repurposing: Primary screen for Rh18 cells (AID 1347102); also: nearly all actives have a fitted effect of over 65% in size
In short: as §2

[5] = qHTS of pediatric cancer cell lines to identify multiple opportunities for drug repurposing: Primary screen for RD cells (AID 1347104); also: nearly all actives have a fitted effect of over 55% in size
In short: as §1

[6] = qHTS of pediatric cancer cell lines to identify multiple opportunities for drug repurposing: Primary screen for MG 63 (6-TG R) cells (AID 1347105); also: nearly all actives have a fitted effect of over 50% in size
In short: as §1

[7] = qHTS of pediatric cancer cell lines to identify multiple opportunities for drug repurposing: Primary screen for control Hh wild type fibroblast cells (AID 1347106);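 also: series mostly up to about 46 µM; a drop in luminescence marks cytotoxicity and a rise apparent proliferation; nearly all actives have a fitted effect of over 55% in size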
In short: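 Cells (500-1,000/well) in growth media were settled 5 h at 37 degrees C, then given compounds for 48 h. Viability was read as CellTiter-Glo luminescence. Primary runs used MIPE at 11 points (0.78 nM-46 µM) and NPC at 8 points (0.59 nM-46 µM); follow-ups used 11 points.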

[8] = qHTS of pediatric cancer cell lines to identify multiple opportunities for drug repurposing: Primary screen for Rh30 cells (AID 1347107); also: series mostly up to about 46 µM; nearly all actives have a fitted effect of over 75% in size
In short: as §2

[9] = qHTS of pediatric cancer cell lines to identify multiple opportunities for drug repurposing: Primary screen for Rh41 cells (AID 1347108);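 also: series mostly up to about 46 µM; luminescence drop marks cytotoxic hits; nearly all actives have a fitted effect of over 70% in size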
In short: as §1

[10] = qHTS of pediatric cancer cell lines to identify multiple opportunities for drug repurposing: Primary screen for OHS-50 cells (AID 1347103); also: nearly all actives have a fitted effect of over 40% in size
In short: as §3

Measured: Potency

O=C(O)CCC(=O)O
not listed: [10]
inactive: all other assays above

COC(=O)N/N=C/c1c[n+]([O-])c2ccccc2[n+]1[O-]
not listed: [4]
inactive: all other assays above

Cc1c(I)c(=O)n(-c2ccccc2)n1C
not listed: [5] | [10]
inactive: all other assays above

CC(CN(C)C)C(C)(O)Cc1ccc(Cl)cc1 (stereo unspecified)
not listed: [10]
inactive: all other assays above

COc1ccc2cc(CCC(C)=O)ccc2c1
not listed: [10]
inactive: all other assays above

CCCC(O)C(CC)CO (stereo unspecified)
not listed: [10]
inactive: all other assays above

CN(C/C=C/C#CC(C)(C)C)Cc1cccc2ccccc12
not listed: [5] | [6] | [10]
inactive: all other assays above

CNCc1ccccc1
not listed: [10]
inactive: all other assays above

Cc1c(NC(=O)c2cccnc2)c(=O)n(-c2ccccc2)n1C
not listed: [10]
inactive: all other assays above

O=c1[nH]c2cc(C(F)(F)F)c(N3CCOCC3)cc2n(CP(=O)(O)O)c1=O
not listed: [10]
inactive: all other assays above

O=C(O)CCCc1ccccc1
not listed: [10]
inactive: all other assays above

O=C1c2ccccc2S(=O)(=O)N1CCCCN1CCN(c2ncccn2)CC1
not listed: [10]
inactive: all other assays above

Cn1cc(C(=O)[C@@H]2CCc3nc[nH]c3C2)c2ccccc21
not listed: [10]
inactive: all other assays above

O=C(CCBr)N1CCN(C(=O)CCBr)CC1
not listed: [10]
inactive: all other assays above

O=C(OOC(=O)c1ccccc1)c1ccccc1
not listed: [10]
inactive: all other assays above

CC(C)c1cc2c(cc1S(=O)(=O)O)[C@@]1(C)CCC[C@@](C)(C(=O)O)[C@@H]1CC2
not listed: [10]
inactive: all other assays above

CC(CSC(=O)c1ccccc1)C(=O)N1C[C@@H](Sc2ccccc2)C[C@H]1C(=O)O (stereo partly specified)
not listed: [10]
inactive: all other assays above

Cc1[nH]c(C)c(Cl)c(=O)c1Cl
not listed: [10]
inactive: all other assays above

NS(=O)(=O)c1cc2c(cc1C(F)(F)F)NCNS2(=O)=O
not listed: [5] | [10]
inactive: all other assays above

Cc1cccc(C(=O)O)c1O
not listed: [10]
inactive: all other assays above

O=C(O)c1ccc(OCCCOc2ccc(C(=O)O)cc2)cc1
not listed: [10]
inactive: all other assays above

COC(=O)c1cccnc1
not listed: [4] | [10]
inactive: all other assays above

CC(C)CCOC(=O)c1ccc(N(C)C)cc1
not listed: [2]
inactive: all other assays above

O=C1c2cccc(O)c2C(=O)c2c(O)cccc21
not listed: [2]
inactive: all other assays above

CCOC(=O)[C@H](CCc1ccccc1)N[C@@H](C)C(=O)N1CCC[C@H]1C(=O)O
not listed: [3] | [5]
inactive: all other assays above

O=C(Cn1ccnc1[N+](=O)[O-])NCCO
not listed: [4]
inactive: all other assays above

C[N+]1(C)CCCC(OC(=O)C(O)(c2ccccc2)c2ccccc2)C1 (stereo unspecified)
not listed: [4] | [10]
inactive: all other assays above
